Bioassay records: PubChem BioAssay, several laboratories
PrPC surface inh = reduces human prion protein on the cell surface | P04156 | cell surface PrPC, TR-FRET read-out | inhibition, % at 13.8 µM | 0.43% of 370,000 active; in the data active = inhibition above about 24%; note: 0% = median of the test wells and 100% = reference compound wells
BJeLR lethal = BJeLR cell viability loss; inhibition, % (test concentration not listed); BJeLR (HRASV12) viability, CellTiter-Glo ATP luminescence, 48 h; 0.17% of 300,000 active; AID 1554; in the data active = inhibition above about 50%; inconclusive = no clear call, values can overlap the other calls
PfHsp40 yeast = rescue of PfHsp40-mediated yeast toxicity. S. cerevisiae expressing PfHsp40, growth rescue, ATP luminescence. growth rescue, % at 12.5 µM. 0.68% of 340,000 active; in the data active = growth rescue above about 28%, passing the limit was not always enough; inconclusive = no clear call, values can overlap the other calls;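 note: yeast W303a lacking pdr1 and pdr3 grown in galactose medium; growth measured after three days at 30 °C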
RecA intein inh = inhibitors of M. tuberculosis RecA intein splicing. P9WHJ3. 0.75% of 290,000 active. inhibition, % (no concentration beside the values). cell-free RecA intein splicing, fluorescence; in the data active = inhibition above about 30%; inconclusive = no clear call, values can overlap the other calls;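 note: 0% = vehicle wells and 100% = reference inhibitor control wells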
Target sequence (P9WHJ3 whole entry, looked up): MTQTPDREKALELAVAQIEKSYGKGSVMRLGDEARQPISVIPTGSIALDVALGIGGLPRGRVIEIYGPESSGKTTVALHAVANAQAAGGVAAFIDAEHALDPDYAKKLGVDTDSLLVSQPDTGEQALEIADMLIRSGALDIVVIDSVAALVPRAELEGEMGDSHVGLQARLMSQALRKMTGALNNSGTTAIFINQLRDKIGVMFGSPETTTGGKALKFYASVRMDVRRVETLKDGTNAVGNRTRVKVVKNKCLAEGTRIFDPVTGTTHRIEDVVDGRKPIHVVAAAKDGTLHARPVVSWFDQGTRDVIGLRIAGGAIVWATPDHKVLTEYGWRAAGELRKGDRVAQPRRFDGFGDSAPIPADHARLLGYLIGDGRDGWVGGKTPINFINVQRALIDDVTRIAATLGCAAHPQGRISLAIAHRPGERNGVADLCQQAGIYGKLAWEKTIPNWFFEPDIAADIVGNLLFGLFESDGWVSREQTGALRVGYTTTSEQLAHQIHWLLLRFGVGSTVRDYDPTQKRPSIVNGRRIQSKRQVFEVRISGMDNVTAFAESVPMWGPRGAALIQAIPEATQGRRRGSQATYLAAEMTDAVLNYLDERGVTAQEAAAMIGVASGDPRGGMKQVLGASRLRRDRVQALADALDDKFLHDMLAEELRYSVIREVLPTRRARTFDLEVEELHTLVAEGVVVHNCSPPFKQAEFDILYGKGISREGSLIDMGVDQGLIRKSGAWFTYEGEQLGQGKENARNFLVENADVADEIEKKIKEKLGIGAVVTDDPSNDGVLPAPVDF
SSB-PriA inh = blocks PriA binding to SSB C-terminal tail | AlphaScreen SSBct-PriA binding, biotinylated peptide | inhibition, % at 33 µM | 0.6% of 430,000 active | AID 1272365; in the data active = inhibition mostly above about 37%, no sharp cut-off; inactive = mostly below about 20%;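 note: plate controls were negative control peptide for no effect and reference peptide for full effect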
PrP 5UTR inh = inhibition of PrP 5' UTR reporter expression | 0.35% of 340,000 active | AID 488862 | cell-based PrP 5' UTR mRNA reporter, plate reader | inhibition, % (no concentration beside the values); in the data active = inhibition above about 52%; note: 0 = median of the neutral control wells
PrP 5UTR single = prion 5' UTR mRNA inhibition, cherry-pick retest; inhibition, % at 2.5 µM; 48% of 1,100 active; shares compounds with PrP 5UTR inh; cell-based prion protein 5' UTR reporter, plate reader; in the data active = inhibition above about 54%; inconclusive = no clear call, values can overlap the other calls
Numbers without * were called inactive; i = inactive; ? = inconclusive; · = not tested or not shown. The list is not random: actives were taken first. Their share in the collection is about 1.9%.

SMILES	PrPC surface inh	BJeLR lethal	PfHsp40 yeast	RecA intein inh	SSB-PriA inh	PrP 5UTR inh	PrP 5UTR single
COc1ccc(N2C[C@@H](NC(=O)Nc3cccnc3)CC2=O)cc1OC	·	·	·	·	-11	·	·
COc1ccccc1-c1nc(CN(c2ccccc2OC)S(=O)(=O)c2ccc(C)cc2)c(C)o1	·	·	·	·	-2	·	·
CCOC(=O)Cc1c(C)c2c(C)nn(-c3ccccc3)c2oc1=O	4	-6	1	5	-16	-16	·
CN(C)CCN1C(=O)c2cccc3cc([N+](=O)[O-])cc(c23)C1=O	-17	·	-1	·	4	66*	84*
COc1cc(C2c3cc4c(cc3OC(NNC(N)=O)C2C)OCO4)cc(OC)c1OC (stereo unspecified)	11	·	-2	·	·	52*	87*
COCCn1c(C)cc(C(=O)COC(=O)c2cccc(O)c2)c1C	1	-5	25	-1	10	83*	79*
CCc1c2c(nc3ccc(OC(=O)N4CCC(N5CCCCC5)CC4)cc13)-c1cc3c(c(=O)n1C2)COC(=O)[C@]3(O)CC	-6	56*	0	-95	15	65*	74*
O=c1oc(-c2cccs2)nc2ccc(Br)cc12	2	-7	1	24	-10	-36	·
Cc1c(C2(O)CCCCC2)[nH]c2ccccc12	-1	·	·	·	·	·	·
COc1ccccc1-c1nnc2n1N=C(c1ccc(O)c(O)c1)CS2	·	25	0	-7	14	61*	90*
COC1=C(C)C(=O)C2=C(C1=O)C1C3CC4=C(C(=O)C(OC)=C(C)C4=O)C(CNC(=O)C(C)=O)N3C(C#N)C(C2)N1C (stereo unspecified)	1	·	2	·	12	94*	97*
Cc1ccc(-c2nnc(Cn3cnc4ccccc43)o2)cc1	·	·	·	·	15	·	·
CCCCNC(=O)C1c2cc(OC)c(OC)cc2C(=O)N(C)C1c1cccs1 (stereo unspecified)	2	-8	-1	2	-12	81*	-15
CC(C)CNC(=O)COC(=O)C1c2ccccc2Oc2ccccc21	7	1	2	-2	6	77*	-6
CCCN1C(=O)C(C)(C)COc2ccc(NC(=O)OCC)cc21	·	·	·	·	23	·	·
CC(=O)CSc1ccc(-c2nc3cc(C)c(C)cc3[nH]2)cn1	-4	7	0	-4	5	82*	74*
CSc1ccc(COC(=O)c2cc([N+](=O)[O-])ccc2N2CCOCC2)cc1	8	56*	-1	2	19	72*	89*
CCOc1ccc(C2=Nn3c(nnc3-c3ccccc3OC)SC2)cc1	18	50	-1	8	13	69*	88*
Cc1ccccc1-c1n[nH]c(=O)o1	·	·	·	·	1	·	·
c1ccc(-c2noc(-c3ccc4c(c3)OCO4)n2)nc1	4	92*	-1	-2	4	86*	85*
CN(C)[C@@H](CNC(=O)c1ccc(OC(F)(F)F)cc1)c1cn(C)c2ccccc12	·	·	·	·	-2	·	·
O=C(Cn1cncn1)N1CCN(c2nc(-c3ccsc3)cs2)CC1	·	·	·	·	2	·	·
C[C@@H](Cc1ccoc1)NC(=O)c1c(F)cccc1Cl	·	·	·	·	2	·	·
Nc1ccc(-c2ncc(-c3ccccc3)o2)cc1	10	-1	0	2	22	76*	64*
COc1ccc(N2CCN(CC(N)=O)CC2)cc1	·	·	·	·	23	·	·
SMILES	PrPC surface inh	BJeLR lethal	PfHsp40 yeast	RecA intein inh	SSB-PriA inh	PrP 5UTR inh	PrP 5UTR single
COc1cccc(N2CCN(C(=O)c3ccc(CS(=O)c4ccccc4C)o3)CC2)c1 (stereo unspecified)	12	32	3	-1	-2	56*	83*
Nc1nc(N)c2cc(Sc3ccc(Cl)cc3)ccc2n1	1	·	·	·	·	·	·
O=C(NC1CCC(Oc2ncccn2)CC1)c1nccc2ccccc12 (stereo unspecified)	·	·	·	·	-8	·	·
O=C(O)c1cc(-c2ccc(N3CCOCC3)cc2)nn1-c1ccccc1Cl	-7	-1	0	-2	-6	-22	·
O=C(OCCNC(=O)c1cc2ccccc2oc1=O)c1cccnc1	-1	-6	-1	0	-13	66*	10
O=C(NN=Cc1cccc(OC(=O)c2ccco2)c1)c1ccc(F)cc1	·	·	·	·	-7	·	·
CN1CCc2c(sc3c2C(=O)NC(c2cccs2)N3)C1 (stereo unspecified)	-1	1	0	-44	-6	-20	·
Cc1cc(C2=NNC(=NC3CC3)SC2)c(C)n1Cc1ccco1	-2	·	0	·	-7	88*	87*
C=CCn1c(C)cc(C2=NNC(=NC(C)(C)C)SC2)c1C	3	7	-1	6	32	65*	66*
Cc1ccc(-n2ccn(CC(=O)NCc3ccccc3Cl)c(=O)c2=O)cc1F	·	·	·	·	-14	·	·
C[C@]12CCC(=O)C[C@@H]1CC[C@@H]1[C@@H]2CC[C@]2(C)C=CC[C@@H]12	-3	-14	0	4	-14	66*	9
Cc1cc(C(=O)OCC(=O)NC2CCCCC2)c(C)o1	-7	5	-1	2	-15	-14	·
Cc1ccc(CN2CCN(N=Cc3ccc(C(=O)O)cc3)CC2)c(C)c1	·	·	·	·	-6	·	·
Cc1cc(SCC(=O)NC2CCCCC2)nc2ccccc12	21	-4	-1	-1	-7	-3	·
COc1cc(SC)ccc1C(=O)Nc1nc2ccccc2[nH]1	5	121*	0	2	5	96*	98*
COc1cc(C)ccc1OCC(=O)OCC(=O)c1[nH]c(C)c(C(C)=O)c1C	8	·	0	·	7	-21	·
O=C(NCC(O)c1ccsc1)c1cnc2ccccc2n1 (stereo unspecified)	·	·	·	·	-20	·	·
CCCCCOc1ccc(C(=O)Nc2nnc(-c3cc(OCC)c(OCC)c(OCC)c3)o2)cc1	·	·	·	·	-5	·	·
C=C(C=O)CC1CC(O)[C@]2(C)OC3CC4OC5C[C@]6(C)O[C@]7(C)CCC8OC9C[C@]%10(C)OC%11C(C)=CC(=O)OC%11CC%10OC9C[C@@H](C)C8OC7CC6O[C@]5(C)CC5OC5C4OC3CC2O1 (stereo partly specified)	·	38	·	2	0	85*	98*
COc1ccc(N2CCN(CCNS(=O)(=O)c3cc(C)c(C)cc3C)CC2)cc1	·	·	·	·	29	·	·
O=C(NC1CC1)c1ccc(-c2nc3ccccc3s2)s1	-27	7	0	-5	-8	66*	?
CCCCOc1ccc(NC(=O)N2CC(c3nc(-c4cccs4)no3)C2)cc1	·	·	·	·	3	·	·
COc1ccc(CCc2cc(OC)c(OC)c(OC)c2)cc1	12	·	-2	·	-19	57*	88*
c1coc(CN(Cc2cccs2)Cc2nnnn2C2CCCCC2)c1	5	-17	0	8	-19	-25	·
Cc1nn(C(C)(C)C)c(C)c1/C=N/OC(=O)Nc1ccc(Cl)cc1	11	-4	10	2	i	94*	93*
SMILES	PrPC surface inh	BJeLR lethal	PfHsp40 yeast	RecA intein inh	SSB-PriA inh	PrP 5UTR inh	PrP 5UTR single
COc1ccccc1OCC(=O)Nc1cccc(C(=O)O)c1	·	·	·	·	-16	·	·
COc1ccc(C(=O)NCCCNC(=O)c2cc3ccccc3[nH]2)cc1OC	2	-3	1	0	-6	78*	-8
COc1ccc(S(=O)(=O)NCC(c2cccnc2)N2CCN(c3ccc(F)cc3)CC2)cc1C (stereo unspecified)	0	-7	-1	3	16	52*	-2
Cn1c2ccccc2c(=O)c2cc(C#CC3(O)CCCCC3)ccc21	-3	12	4	-107	-3	65*	34
COc1cc([C@@H]2c3cc4c(cc3[C@H](O)[C@H]3COC(=O)[C@H]23)OCO4)cc(OC)c1OC	11	42	0	-4	-5	67*	85*
COCCCN=C1NN=C(c2cc(C)n(Cc3ccco3)c2C)CS1	2	60*	-1	3	-2	68*	82*
